Experimental data reported in PubChem BioAssay AID602182 (The Scripps Research Institute Molecular Screening Center, 2012).
The other results are listed elsewhere or left out. Active and inactive are the calls of the source. No rule for the calls is given here.

Assay: GFP fluorescence inhibitors and quenchers, dose response, artefact control for Rin1-Abl interaction inhibitor project, biochemical (AID 602182);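 also: ABL1-eGFP fusion protein alone without its RIN1 binding partner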
Settings: GFP fluorescence interference/quenching counterscreen

Structure (SMILES)	IC50
Cc1ccccc1CN1C[C@@H]2C[C@@H](c3ccc4nsnc4c3)N3CCC[C@@]23C1=O	> 67.5 µM (inactive)
C[C@@H]1CN([C@H](C)CO)S(=O)(=O)c2ccc(C#C[C@@H](C)O)cc2O[C@@H]1CN(C)Cc1ccc(-c2ccccc2)cc1	> 67.5 µM (inactive)
C=CCn1c2ccccc2c2nnc(SCc3[nH]c(=O)[nH]c3C(=O)CCCCC(=O)OCC)nc21	> 67.5 µM (inactive)
CC(OC(=O)c1ccccc1NCCO)C(=O)Nc1ccnn1C(C)C (stereo not drawn)	> 67.5 µM (inactive)
Nc1cc(=O)c2[nH]cnc2[nH]1	> 67.7 µM (inactive)
CN(Cc1c(F)cccc1Cl)C(=O)CNC(=O)c1ccc2c(c1)OCO2	> 67.6 µM (inactive)
CCOC(=O)N1CCN(C(=O)C2CCN(c3ncnc4c3sc3cccc(F)c34)CC2)CC1	> 67.6 µM (inactive)
CN(C(=O)c1ccc(NC(=O)Cc2cccc(NC(=O)C3CCN(C(=O)c4ccccc4)CC3)c2)cc1)C1CC1	> 67.6 µM (inactive)
